This is part of a sample that, as a whole, favours compounds with a hit. Of some 79,000 tested, about 15% had one in any assay. The source made the active and inactive calls. Rule as the data show it: active = growth inhibition above about 70%; inactive = the rest.
How the values were obtained:
[1] = NCI Yeast Anticancer Drug Screen. Data for the rad52 strain (AID 147);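 also: 0% = growth of vehicle-treated control cultures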; conditions: S. cerevisiae rad52 mutant growth inhibition, stronger effect = higher value
Summary of the method: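 Measured: yeast growth inhibition. System: strain with a defined DNA damage repair alteration. Reference: vehicle-treated control cultures.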

[2] = NCI Yeast Anticancer Drug Screen. Data for the wt1 strain (AID 149);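 also: 0% = growth of vehicle-treated wt1 cultures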; conditions: S. cerevisiae wt1 strain (SPY 50644) growth inhibition, stronger effect = higher value
Summary of the method: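 Growth inhibition read against vehicle controls after compound exposure of the wt1 yeast strain.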

[3] = NCI Yeast Anticancer Drug Screen. Data for the rad50EPP+ strain (AID 151);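 also: 0% = growth of vehicle-treated control cultures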; conditions: S. cerevisiae rad50 mutant strain, stronger effect = higher value
Summary of the method: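 One strain with a rad50 alteration (rad50EPP+) was compound-treated, its growth then compared to that of vehicle controls.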

[4] = NCI Yeast Anticancer Drug Screen. Data for the mgt1 strain (AID 153); conditions: S. cerevisiae mgt1 mutant growth inhibition, stronger effect = higher value
Summary of the method: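 After exposure of the mgt1 yeast mutant to compound, growth was measured and reported as inhibition compared with vehicle controls.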

[5] = NCI Yeast Anticancer Drug Screen. Data for the rad50 strain (AID 155);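 also: 0% = growth of vehicle-only cultures of the same strain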; conditions: S. cerevisiae rad50 strain growth inhibition, stronger effect = higher value
Summary of the method: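 Readout: growth inhibition relative to vehicle-treated cultures. Compound exposure was carried out in a genetically defined yeast strain deficient in DNA damage repair.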

[6] = NCI Yeast Anticancer Drug Screen. Data for the mec2-1 strain (AID 157); conditions: S. cerevisiae mec2-1 strain, stronger effect = higher value
Summary of the method: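 Test agents were screened against the mec2-1 yeast strain, with defined DNA repair or cell cycle alteration. Growth was scored as inhibition against vehicle-only controls.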

[7] = NCI Yeast Anticancer Drug Screen. Data for the rad14 strain (AID 159);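 also: 0% = growth of vehicle-treated control cultures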; conditions: S. cerevisiae rad14 strain growth inhibition, stronger effect = higher value
Summary of the method: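 Growth inhibition vs vehicle controls; genetically altered yeast strain (DNA damage repair defect) treated with test compounds.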

[8] = NCI Yeast Anticancer Drug Screen. Data for the sgs1 mgt1 strain (AID 161);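 also: 0% = growth of cultures given vehicle only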; conditions: S. cerevisiae sgs1 mgt1 strain, stronger effect = higher value
Summary of the method: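 Read-out: growth inhibition vs vehicle controls. Cells: mutant yeast strain deficient in DNA damage repair.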

[9] = NCI Yeast Anticancer Drug Screen. Data for the CLN2oe strain (AID 163);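 also: 0% = growth of vehicle-only control cultures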; conditions: S. cerevisiae CLN2oe strain, stronger effect = higher value
Summary of the method: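 Here, growth inhibition in a cell-cycle-altered yeast strain after compound exposure was quantified against vehicle control growth.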

[10] = NCI Yeast Anticancer Drug Screen. Data for the cln2 rad14 strain (AID 165);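 also: 0% = growth equal to vehicle treated cultures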; conditions: S. cerevisiae cln2 rad14 strain, stronger effect = higher value
Summary of the method: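 Growth of compound-exposed yeast (cln2 rad14 genotype) measured and expressed as inhibition relative to vehicle.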

[11] = NCI Yeast Anticancer Drug Screen. Data for the bub3 strain (AID 167); conditions: S. cerevisiae bub3 mutant strain, stronger effect = higher value
Summary of the method: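 Readout: yeast growth inhibition, expressed relative to vehicle-only wells. The test organism is a mutant strain from a panel with lesions in DNA repair or checkpoint genes.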

[12] = NCI Yeast Anticancer Drug Screen. Data for the wt2 strain (AID 169);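 also: 0% = growth of vehicle-treated yeast cultures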; conditions: S. cerevisiae wt2 strain growth inhibition, stronger effect = higher value
Summary of the method: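 Genetically defined yeast strains from a DNA-repair/cell-cycle panel were used. Compound-exposed yeast growth was measured, and the inhibition was calculated relative to vehicle treatment.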

[13] = NCI Yeast Anticancer Drug Screen. Data for the mlh1 strain (AID 171);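 also: 0% = growth of vehicle-treated control cultures of the same strain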; conditions: S. cerevisiae mlh1 strain growth inhibition, stronger effect = higher value
Summary of the method: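 Here the genetically defined yeast mutant is grown with each compound, and the extent to which its growth falls below that of vehicle-exposed cells is reported.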

[14] = NCI Yeast Anticancer Drug Screen. Data for the mlh1 rad18 strain (AID 175); conditions: S. cerevisiae mlh1 rad18 strain growth inhibition, stronger effect = higher value
Summary of the method: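 In this whole-cell yeast screen, a strain with altered DNA damage repair is challenged with compound, and its growth is measured against matched vehicle-treated controls.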

[15] = NCI Yeast Anticancer Drug Screen. Data for the rad18 strain (AID 177); conditions: S. cerevisiae rad18 mutant growth inhibition, stronger effect = higher value
Summary of the method: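 Screen uses a yeast strain with a defined lesion in DNA damage repair; compound effect is read as loss of growth compared to untreated vehicle cultures.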

[16] = at 5.0 µM (retest, dose inferred, filed as 0.5)
[17] = at 50.0 µM (retest, dose inferred, filed as 5.0)

Measured: growth inhibition

CCOC(=O)[C@H]1Nc2ccc(OC)cc2C2c3ccccc3CC21 (stereo partly drawn)
inactive: [1]; at 1.2 µM -22% | [1]; at 3.7 µM -27% | [1]; at 11.0 µM -20% | [1]; at 33.0 µM 57% | [2]; at 1.2 µM -29% | [2]; at 3.7 µM -27% | [2]; at 11.0 µM -25% | [2]; at 33.0 µM 50% | [3]; at 1.2 µM -25% | [3]; at 3.7 µM -19% | [3]; at 11.0 µM -23% | [3]; at 33.0 µM 10% | [3]; at 100.0 µM 4% | [4]; at 1.2 µM -40% | [4]; at 3.7 µM -46% | [4]; at 11.0 µM -46% | [4]; at 33.0 µM 28% | [5]; at 1.2 µM -21% | [5]; at 3.7 µM -12% | [5]; [16] 19% | [5]; at 11.0 µM -19% | [5]; at 33.0 µM 34% | [5]; [17] 9% | [6]; at 1.2 µM -48% | [6]; at 3.7 µM -21% | [6]; [16] -9% | [6]; at 11.0 µM -48% | [6]; at 33.0 µM 29% | [6]; [17] 13% | [6]; at 50.0 µM 34.1% | [7]; at 1.2 µM -54% | [7]; at 3.7 µM -49% | [7]; at 11.0 µM -50% | [7]; at 33.0 µM 0% | [8]; [16] 8% | [8]; [17] 53% | [8]; at 50.0 µM 55.5% | [9]; at 1.2 µM -23% | [9]; at 3.7 µM -28% | [9]; at 11.0 µM -21% | [9]; at 33.0 µM 39% | [10]; [16] 20% | [10]; [17] 37% | [10]; at 50.0 µM 57% | [11]; at 1.2 µM -26% | [11]; at 3.7 µM -19% | [11]; [16] 4% | [11]; at 11.0 µM -27% | [11]; at 33.0 µM 51% | [11]; at 50.0 µM 53.4% | [12]; at 1.2 µM -4% | [12]; at 3.7 µM -14% | [12]; at 11.0 µM -7% | [12]; at 33.0 µM 55% | [13]; at 1.2 µM -29% | [13]; at 3.7 µM -21% | [13]; at 11.0 µM -38% | [13]; at 33.0 µM 46% | [14]; [16] -13% | [14]; [17] 34% | [14]; at 50.0 µM 60.4% | [15]; at 1.2 µM 1% | [15]; at 3.7 µM -9% | [15]; at 11.0 µM 3% | [15]; at 33.0 µM 56%
active: [1]; at 100.0 µM 90% | [2]; at 100.0 µM 90% | [4]; at 100.0 µM 83% | [5]; at 50.0 µM 70% | [5]; at 100.0 µM 91% | [6]; at 100.0 µM 88% | [7]; at 100.0 µM 82% | [9]; at 100.0 µM 89% | [11]; [17] 83% | [11]; at 100.0 µM 90% | [12]; at 100.0 µM 85% | [13]; at 100.0 µM 86% | [15]; at 100.0 µM 93%
